Holding throughout (experiment): NCI-60 one-dose screen, 48 h (100 = growth as untreated, 0 = no growth, -100 = all killed)
The test system of one assay is SK-MEL-2 melanoma. As to conditions: 10 µM unless noted.
Another assay relates to EKVX NSCLC. The note with it: 10 µM unless noted.
For another assay, the system named is SN12C renal. As to conditions: 10 µM unless noted.
Another assay deals with UO-31 renal. As to conditions: 10 µM unless noted.
The next assay relates to ACHN renal. As to conditions: 10 µM unless noted.
The test system of another assay is A498 renal. As to conditions: 10 µM.
The test system of another assay is HL-60(TB) leukemia. As to conditions: 10 µM unless noted.
In another assay the test system is CCRF-CEM leukemia. As to conditions: 10 µM unless noted.
In the next assay the test system is TK-10 renal. The note with it: 10 µM unless noted.
In another assay the test system is CAKI-1 renal. The note with it: 10 µM unless noted.

Molecules are shown by their SMILES. The panel holds about 83,000 compounds, 20% with a hit somewhere; the sample as a whole holds those more often.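 Interpretation: 100, growth as untreated; towards 0, rising growth inhibition; 0, no net growth; 0 to -100, cell death. Compounds scoring below 10 were considered active.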 Unmarked numbers belong to inactive results. Calls of active or inactive are those of the source.

On to `CC(C)[C@@H]1NC(=O)[C@]2(C)CSC(=N2)c2csc(n2)CNC(=O)C[C@@H](/C=C/CCS)OC1=O`, for which the growth was -28.2% (active) with SK-MEL-2 melanoma; 32.4% with EKVX NSCLC; 31.7% with SN12C renal; 10.4% in the assay on UO-31 renal; 5.8% (active) in the assay on ACHN renal; -74.8% (active) in the assay with A498 renal. The growth with HL-60(TB) leukemia is 8.48% (active); in the assay on CCRF-CEM leukemia, 9.97% (active).

With `CCc1ccccc1[C@@H]1C[C@]2(C)CCO[C@@H]2OO1`, the growth was 115% in the assay with SK-MEL-2 melanoma; 105% in the assay on EKVX NSCLC; 91.5% in the assay with UO-31 renal; 96.9% in the assay on TK-10 renal; 104% in the assay with ACHN renal; 96.5% in the assay with CAKI-1 renal. For the same molecule, the growth was 102% in the assay with A498 renal, 109% in the assay with HL-60(TB) leukemia and 94.1% in the assay with CCRF-CEM leukemia.

Turning to `CCOC(=O)CCC(NC(=O)C(Cc1ccc(N(CCCl)CCCl)cc1)NC=O)C(=O)OCC` (centres undefined), the growth with SK-MEL-2 melanoma is -64.3% (active); with EKVX NSCLC it was 55.4%; in the assay on SN12C renal, 3.28% (active); in the assay on TK-10 renal it was 111%; with ACHN renal, -33.9% (active); in the assay with CAKI-1 renal it was 10.5%. The growth in the assay with A498 renal was 128%; in the assay with HL-60(TB) leukemia, 9.37% (active); in the assay on CCRF-CEM leukemia, 17.6%.

As to `O=[N+]([O-])c1cc([N+](=O)[O-])c(Cl)cc1Cl`, the growth with SK-MEL-2 melanoma is -43% (active); in the assay with EKVX NSCLC, -57.1% (active); with SN12C renal, -89% (active); in the assay with UO-31 renal, -93.9% (active); with TK-10 renal, -92.9% (active); with A498 renal it was 80.1%. For the same molecule, the growth is -40.4% (active) with HL-60(TB) leukemia and -36.3% (active) in the assay with CCRF-CEM leukemia.

Take `CCC(O)(CN)c1ccccc1` (centres undefined): the growth is 97.7% in the assay with SK-MEL-2 melanoma; 98.3% in the assay with EKVX NSCLC; 89.7% in the assay with UO-31 renal; 101% with TK-10 renal; 105% with ACHN renal; 96.3% in the assay on CAKI-1 renal. Also, the growth in the assay with A498 renal was 86.7%; in the assay with HL-60(TB) leukemia, 101%.

For `COC(=O)C1CCC(NC(=O)c2csc([C@@H](C[C@H](C(C)C)N(C)C(=O)[C@@H](NC(=O)[C@H]3CCCCN3C)C(C)C)OC(C)=O)n2)CC1` (some centres undefined), the growth with SK-MEL-2 melanoma is 28.6%; with EKVX NSCLC, 40.8%; with SN12C renal, 28.7%; in the assay on UO-31 renal it was 60.8%; in the assay on TK-10 renal, 63.1%; with A498 renal, -6.6% (active). For the same molecule, the growth with HL-60(TB) leukemia is -21.8% (active); in the assay with CCRF-CEM leukemia it was 13%.

Consider `O=P(Oc1ccc(Cl)cc1)(N1CC1)N1CC1`, for which the growth with SK-MEL-2 melanoma was 102%; with EKVX NSCLC, 101%; with UO-31 renal, 61.1%; with TK-10 renal, 104%; in the assay with ACHN renal, 25%; in the assay on CAKI-1 renal, 5.92% (active). Also, the growth with A498 renal is 97.4%; in the assay on HL-60(TB) leukemia, 96%; in the assay on CCRF-CEM leukemia, 82.5%.

For `CN(C)C(=O)Oc1ccccc1`, the growth in the assay with SK-MEL-2 melanoma was 108%; in the assay on EKVX NSCLC, 104%; with SN12C renal, 106%; in the assay on UO-31 renal, 103%; in the assay on TK-10 renal, 107%; with HL-60(TB) leukemia, 94.5%.

`CC[C@@H]1[C@@H](C)O[C@@](O)([C@@H](C)[C@H](O)[C@H](C)[C@H]2OC(=O)/C=C/C=C/[C@H](C)[C@@H]([C@@H](C)[C@@H](O)[C@H](C)[C@@]3(O)C[C@@H](O[C@H]4C[C@@H](O)[C@H](O)C(C)O4)[C@H](CC)[C@@H](C)O3)OC(=O)/C=C/C=C/[C@@H]2C)C[C@H]1O[C@@H]1C[C@@H](O)[C@H](O)C(C)O1` (some centres undefined): the growth in the assay on SK-MEL-2 melanoma is -92% (active); in the assay on EKVX NSCLC, -88.6% (active); in the assay on SN12C renal, -75.1% (active); in the assay with UO-31 renal, -97% (active); with ACHN renal, -96.8% (active); in the assay with CAKI-1 renal, -98.4% (active). Besides, the growth in the assay with A498 renal was -97.5% (active); with HL-60(TB) leukemia, -73.3% (active); with CCRF-CEM leukemia it was -61.5% (active).

In the case of `CC(C)(N)Cc1ccccc1`, the growth is 108% in the assay on SK-MEL-2 melanoma; 99.1% in the assay with EKVX NSCLC; 84.7% in the assay on UO-31 renal; 96.5% with TK-10 renal; 106% in the assay with ACHN renal; 97.6% in the assay on CAKI-1 renal. In addition, the growth in the assay with A498 renal is 111%; with HL-60(TB) leukemia, 94.9%; with CCRF-CEM leukemia it was 100%.

Regarding `COC(=O)[C@H](Cc1ccccc1)NNC(=O)c1csc([C@@H](C[C@H](C(C)C)N(C)C(=O)[C@@H](NC(=O)[C@H]2CCCCN2C)C2CC2)OC(C)=O)n1`, the growth with SK-MEL-2 melanoma was 30.6%; with EKVX NSCLC, 29.9%; with SN12C renal, 24.3%; in the assay with UO-31 renal it was 42.8%; in the assay with ACHN renal, 24.8%; in the assay with CAKI-1 renal, 21.4%. Further, the growth in the assay with A498 renal was -3.69% (active); in the assay on HL-60(TB) leukemia, -55.4% (active); with CCRF-CEM leukemia it was -2.7% (active).

Regarding `COC(=O)[C@H](Cc1ccccc1)NC(=O)c1csc([C@@H](C[C@H](C(C)C)N(C)C(=O)[C@@H](NC(=O)[C@H]2CCCCN2C)C2CC2)OC(C)=O)n1`, the growth is 15.3% in the assay with SK-MEL-2 melanoma; 29.9% with EKVX NSCLC; 21.6% in the assay with SN12C renal; 35.9% with UO-31 renal; 28.9% with ACHN renal; 24.1% with CAKI-1 renal. Moreover, the figures for the growth in the assay with A498 renal, in the assay on HL-60(TB) leukemia and in the assay on CCRF-CEM leukemia were -7.28% (active), -43.1% (active) and 2.68% (active), respectively.

For `O=C1NC(=O)C(=Cc2cn(CCCCCCn3c4ccccc4c(=O)c4ccccc43)c3ccccc23)C(=O)N1`, the growth in the assay with SK-MEL-2 melanoma was 94%; in the assay with EKVX NSCLC, 89.8%; in the assay on SN12C renal, 91.1%; with UO-31 renal, 63.9%; with ACHN renal, 101%; in the assay with CAKI-1 renal it was 97.6%. For the same molecule, the growth in the assay on A498 renal is -49.3% (active); in the assay with HL-60(TB) leukemia, 78.7%; with CCRF-CEM leukemia it was 80.6%.

Turning to `O=C(CC1(O)C(=O)N(Cc2ccccc2)c2ccc(Br)cc21)c1ccc(C(=O)NCC2CCC3(CC2)OOC2(CCCCC2)OO3)cc1` (centres undefined), the growth with SK-MEL-2 melanoma was 34.1%; in the assay on EKVX NSCLC, -65% (active); in the assay on UO-31 renal, -73.3% (active); with TK-10 renal, -80.9% (active); in the assay with ACHN renal, -83% (active); in the assay on CAKI-1 renal, -90.8% (active). In addition, the growth in the assay with A498 renal was -74% (active); in the assay with HL-60(TB) leukemia, -57.3% (active); with CCRF-CEM leukemia, -41.6% (active).

The values above are taken from PubChem BioAssay (NCI).
